Experimental data published in PubChem BioAssay (EPA / NIEHS).
Values joined by “and” are separate entries in the source; they are usually repeats but may differ in a detail not shown here. Equal entries are not always repeated. Records with an inconclusive call do not appear. Some structures have more than one record in an assay (separate samples or runs), and their calls can disagree. Active and inactive are the calls of the source. Rule for the calls, unless noted: active = hit-call score of the fitted dose curve at least 0.9, where 1 is the maximum; inactive = score below 0.9.

Key:
[1] = molecular target: Glucocorticoid receptor (Homo sapiens) (UniProt P04150); test: ATG_GR_TRANS: Attagene TRANS-FACTORIAL HepG2 Assay for human Glucocorticoid Receptor (GR) (AID 2282978; active = hit-call score of the fitted dose curve at least 0.9, where 1 is the maximum;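 note: activators score as hits since higher reporter transcript over DMSO is fitted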); conditions: HepG2 Attagene TRANS GR reporter, mRNA transcription
How it was run: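 Fluorescent capillary-electrophoresis quantitation of reporter mRNA is the readout, taken 24 h after dosing human HepG2 cells carrying transiently transfected GAL4-UAS reporter units activated by chimeric NR-GAL4 fusions; activity scored as induction over DMSO.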

[2] = molecular target: Bile acid receptor (Homo sapiens) (UniProt Q96RI1); test: ATG_FXR_TRANS: Attagene TRANS-FACTORIAL HepG2 Assay for Farnesoid X Receptor (FXR) (AID 2282979; active = hit-call score of the fitted dose curve at least 0.9, where 1 is the maximum;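 note: hits raise reporter mRNA above DMSO so AC50 marks FXR activation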); conditions: HepG2 Attagene TRANS FXR-GAL4 reporter transcription
How it was run: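 Reporter transcripts from transfected HepG2 cells were measured 24 h after dosing, using RT-PCR with capillary electrophoresis of 6-FAM-labelled fragments. The read-out reflects activity of exogenous FXR-Gal4 chimera on GAL4-UAS units, with induction relative to DMSO.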

[3] = molecular target: Oxysterols receptor LXR-alpha (Homo sapiens) (UniProt Q13133); test: ATG_LXRa_TRANS: Attagene TRANS-FACTORIAL HepG2 Assay for human Liver X Receptor alpha (LXRa) (AID 2282980; active = hit-call score of the fitted dose curve at least 0.9, where 1 is the maximum); conditions: HepG2 Attagene TRANS reporter, LXRa transactivation
How it was run: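 Chemical-induced reporter mRNA measured by RT-PCR with fluorescent labelling and capillary electrophoresis after 24 h dosing of transiently transfected HepG2 cells expressing exogenous NR-Gal4 chimeras; increases scored against DMSO baseline.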

[4] = ATG_M_32_TRANS: Attagene TRANS-FACTORIAL HepG2 Assay for M32 Transcription Factor (Internal Marker) (AID 2282984; active = hit-call score of the fitted dose curve at least 0.9, where 1 is the maximum); conditions: HepG2 Attagene TRANS M32 internal marker reporter
How it was run: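 Internal background reporter in transfected HepG2: after 24 h chemical exposure, RNA reverse-transcribed, reporter cDNA amplified, fluorescently labelled and HpaI-cut, then sized by capillary electrophoresis. Gain of signal fitted against DMSO control.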

[5] = molecular target: Nuclear receptor subfamily 4 group A member 2 (Homo sapiens) (UniProt P43354); test: ATG_NURR1_TRANS: Attagene TRANS-FACTORIAL HepG2 Assay for human Nuclear Receptor Related Protein 1 (NURR1) (AID 2282985; active = hit-call score of the fitted dose curve at least 0.9, where 1 is the maximum); conditions: HepG2 Attagene TRANS reporter, mRNA readout
How it was run: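 Reporter transcript induction, measured by RT-PCR with fluorescent labelling, HpaI digestion and capillary electrophoresis, after 24 hr dosing of human HepG2 cells transiently expressing an exogenous NR-Gal4 fusion with GAL4-UAS-driven reporters; DMSO as baseline.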

[6] = molecular target: Transcriptional activator Myb (Homo sapiens) (UniProt P10242); test: ATG_Myb_CIS: Attagene CIS-FACTORIAL HepG2 Assay for human Myeloblastosis (Myb) Proto-Oncogene Transcription Factor (AID 2282986); conditions: HepG2 Attagene CIS-FACTORIAL Myb reporter transcription; actives raise or lower the signal
How it was run: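 Reporter transcript levels, quantified by fluorescent RT-PCR and capillary electrophoresis, serve as the read-out. Transfected HepG2 cells carrying cis-promoter reporter units are dosed for 24 hours, and curves are fitted bidirectionally against DMSO controls.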

[7] = molecular target: Nuclear respiratory factor 1 (Homo sapiens) (UniProt Q16656); test: ATG_NRF1_CIS: Attagene CIS-FACTORIAL HepG2 Assay for human Nuclear Respiratory Factor 1 (NRF1) Orphan Gene (AID 2282987); conditions: HepG2 NRF1 cis-element reporter, Attagene multiplex; actives raise or lower the signal
How it was run: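 Multiplexed cis-reporter assay, HepG2 cells, 24 h treatment. Total RNA → oligo(dT) RT → PCR with reporter-specific primers → 6-FAM primer extension → HpaI cut → CE. Bidirectional fit vs DMSO.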

[8] = ATG_NFI_CIS: Attagene CIS-FACTORIAL HepG2 Assay for human Nuclear Factor I (NFI) (AID 2282989); conditions: HepG2 cis-regulatory reporter, NFI response element transcription; actives raise or lower the signal
How it was run: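 Transient MRTU transfection of HepG2 → 24 h chemical dosing → total RNA, oligo(dT) RT → PCR, 6-FAM primer extension, HpaI cut → capillary electrophoresis. Endpoint fitted bidirectionally relative to DMSO.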

[9] = molecular target: Myc proto-oncogene protein (Homo sapiens) (UniProt P01106); test: ATG_Myc_CIS: Attagene CIS-FACTORIAL HepG2 Assay for human Myelocytomatosis (Myc) Proto-Oncogene Transcription Factor (AID 2282990); conditions: HepG2, Attagene cis-reporter transcription factor activity; actives raise or lower the signal
How it was run: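 Cells of the HepG2 human liver line bear multiple cis-driven reporter transcription units. Reporter mRNA after 24 h exposure is reverse-transcribed, amplified, labelled and resolved by capillary electrophoresis, with gain- or loss-of-signal fitting relative to DMSO.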

[10] = ATG_NRF2_ARE_CIS: Attagene CIS-FACTORIAL HepG2 Assay for human Nuclear Factor Erythroid 2 Related Factor 2 (NFR2) response to Antioxidant Response Elements (ARE) (AID 2282992); conditions: HepG2 Attagene ARE/NRF2 reporter, transcription factor activity; actives raise or lower the signal
How it was run: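 Endogenous transcription factor activity read out as reporter transcript levels (RT-PCR plus capillary electrophoresis, fluorescence) in transiently transfected HepG2 cells. Measured at 24 h after dosing; gain or loss of signal fitted versus DMSO.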

[11] = ATG_Oct_MLP_CIS: Attagene CIS-FACTORIAL HepG2 Assay for human Octamer-Binding Transcription Factor (Oct) (AID 2282993); conditions: HepG2 Attagene cis-factorial Oct reporter, mRNA; actives raise or lower the signal
How it was run: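 Transient MRTU transfection of HepG2 → 24 h compound treatment → RNA isolation, reverse transcription, PCR → 6-FAM primer extension, HpaI digest → capillary electrophoresis. Activity fitted both directions against DMSO.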

[12] = molecular target: Cellular tumor antigen p53 (Homo sapiens) (UniProt P04637); test: ATG_p53_CIS: Attagene CIS-FACTORIAL HepG2 Assay for human p53 Transcription Factor (AID 2282994); conditions: HepG2 p53 cis-element reporter, Attagene mRNA; actives raise or lower the signal
How it was run: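 Endogenous p53 activity read in transiently transfected HepG2 from a cis-element-driven reporter transcript after 24 h exposure. RNA reverse-transcribed, PCR-amplified, fluorescently labelled and sized by capillary electrophoresis; gain or loss fitted against DMSO baseline.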

[13] = BSK_3C_uPAR: BioMAP Diversity Plus: 3C Assay for Urokinase-type plasminogen activator receptor (uPAR) Biomarker Activity (AID 2282998); conditions: BioMAP 3C HUVEC, uPAR biomarker ELISA; actives raise or lower the signal
How it was run: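 ELISA readout of uPAR on human vascular endothelium (umbilical vein primary cells), taken 24 h after chemical dosing. Increases and decreases are both fitted relative to DMSO vehicle.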

[14] = BSK_3C_VCAM1: BioMAP Diversity Plus: 3C Assay for Vascular cell adhesion molecule 1 (VCAM1) Biomarker Activity (AID 2282999); conditions: BioMAP 3C HUVEC, VCAM1 ELISA, cytokine-stimulated; actives raise or lower the signal
How it was run: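 Activity fitted in both directions relative to DMSO, with ELISA measurement of the surface marker on primary HUVEC (3C) at 24 h post-treatment; parallel SRB staining (0.1% SRB, TCA-fixed, 560 nm) flagged overt cytotoxicity.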

[15] = BSK_4H_Eotaxin3: BioMAP Diversity Plus: 4H Assay for Eotaxin 3 Biomarker Activity (AID 2283000); conditions: primary human endothelial cells (HUVEC); actives raise or lower the signal
How it was run: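 Human umbilical vein endothelial cells (BSK_4H system) dosed with test chemical; Eotaxin-3 (CCL26) measured by ELISA 24 h after dosing. Bidirectional curve fitting relative to DMSO negative control as baseline.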

[16] = molecular target: Oxysterols receptor LXR-beta (Homo sapiens) (UniProt P55055); test: ATG_LXRb_TRANS: Attagene TRANS-FACTORIAL HepG2 Assay for human Liver X Receptor beta (LXRb) (AID 2282981; active = hit-call score of the fitted dose curve at least 0.9, where 1 is the maximum); conditions: HepG2 Attagene TRANS GAL4-LXRb reporter, mRNA
How it was run: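 After 24 h chemical treatment of transfected HepG2 cells carrying exogenous NR-Gal4 chimeras, reporter mRNA was quantified by fluorescent RT-PCR and capillary electrophoresis; activity taken as increase over DMSO controls.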

[17] = molecular target: Hepatocyte nuclear factor 4-alpha (Homo sapiens) (UniProt P41235); test: ATG_HNF4a_TRANS: Attagene TRANS-FACTORIAL HepG2 Assay for human Hepatocyte Nuclear Factor 4 alpha (HNF4a) (AID 2282982; active = hit-call score of the fitted dose curve at least 0.9, where 1 is the maximum); conditions: HepG2 HNF4a transactivation reporter, mRNA readout
How it was run: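 Activity of an exogenous HNF4a–Gal4 fusion scored as induced GAL4-UAS reporter transcripts after 24 h chemical exposure of transfected human HepG2 cells. Read-out via RT-PCR with 6-FAM labelling and capillary electrophoresis; rise over DMSO baseline.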

[18] = ATG_M_06_TRANS: Attagene TRANS-FACTORIAL HepG2 Assay for M06 Transcription Factor (Internal Marker) (AID 2282983; active = hit-call score of the fitted dose curve at least 0.9, where 1 is the maximum); conditions: HepG2 Attagene TRANS M06 internal marker reporter
How it was run: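 Background-control reporter readout: after 24 h chemical exposure of transiently transfected HepG2 (GAL4-UAS reporter units), mRNA quantified by RT-PCR with fluorescent labeling and capillary electrophoresis. Gain-of-signal fitting against DMSO baseline.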

[19] = BSK_3C_TissueFactor: BioMAP Diversity Plus: 3C Assay for Tissue Factor Biomarker Activity (AID 2282997); conditions: BioMAP 3C HUVEC, tissue factor biomarker readout; actives raise or lower the signal
How it was run: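 Tissue factor on primary human umbilical vein endothelium was read by ELISA 24 h after dosing, gain or loss relative to DMSO. Cytotoxicity ran alongside via SRB (0.1%, TCA-fixed, 560 nm).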

[20] = ATG_NF_kB_CIS: Attagene CIS-FACTORIAL HepG2 Assay for human Nuclear Factor Kappa B (NF-kB) (AID 2282991); conditions: HepG2 Attagene cis-factorial NF-kB reporter mRNA; actives raise or lower the signal
How it was run: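 Transient MRTU transfection of human HepG2 liver cells → 24 h chemical exposure → total RNA, oligo(dT) RT → PCR, 6-FAM primer extension, HpaI digest 2 h 37 C → CE fragment analysis. Bidirectional fitting, DMSO negative control.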

Measured: AC50

Chain of Cellular tumor antigen p53 (Homo sapiens) (P04637 whole entry, looked up): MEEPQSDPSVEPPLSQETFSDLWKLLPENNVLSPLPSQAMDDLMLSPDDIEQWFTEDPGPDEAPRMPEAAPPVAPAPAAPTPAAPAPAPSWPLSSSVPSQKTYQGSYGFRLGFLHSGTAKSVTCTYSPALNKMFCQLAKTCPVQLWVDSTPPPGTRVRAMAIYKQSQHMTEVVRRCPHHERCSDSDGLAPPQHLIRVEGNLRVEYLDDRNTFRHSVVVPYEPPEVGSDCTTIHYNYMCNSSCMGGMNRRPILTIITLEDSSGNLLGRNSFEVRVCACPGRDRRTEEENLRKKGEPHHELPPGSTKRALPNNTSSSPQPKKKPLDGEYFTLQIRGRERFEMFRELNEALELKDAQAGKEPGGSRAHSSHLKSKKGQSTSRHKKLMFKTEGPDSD
Chain of Glucocorticoid receptor (Homo sapiens) (P04150 whole entry, looked up, the tested form may be a part): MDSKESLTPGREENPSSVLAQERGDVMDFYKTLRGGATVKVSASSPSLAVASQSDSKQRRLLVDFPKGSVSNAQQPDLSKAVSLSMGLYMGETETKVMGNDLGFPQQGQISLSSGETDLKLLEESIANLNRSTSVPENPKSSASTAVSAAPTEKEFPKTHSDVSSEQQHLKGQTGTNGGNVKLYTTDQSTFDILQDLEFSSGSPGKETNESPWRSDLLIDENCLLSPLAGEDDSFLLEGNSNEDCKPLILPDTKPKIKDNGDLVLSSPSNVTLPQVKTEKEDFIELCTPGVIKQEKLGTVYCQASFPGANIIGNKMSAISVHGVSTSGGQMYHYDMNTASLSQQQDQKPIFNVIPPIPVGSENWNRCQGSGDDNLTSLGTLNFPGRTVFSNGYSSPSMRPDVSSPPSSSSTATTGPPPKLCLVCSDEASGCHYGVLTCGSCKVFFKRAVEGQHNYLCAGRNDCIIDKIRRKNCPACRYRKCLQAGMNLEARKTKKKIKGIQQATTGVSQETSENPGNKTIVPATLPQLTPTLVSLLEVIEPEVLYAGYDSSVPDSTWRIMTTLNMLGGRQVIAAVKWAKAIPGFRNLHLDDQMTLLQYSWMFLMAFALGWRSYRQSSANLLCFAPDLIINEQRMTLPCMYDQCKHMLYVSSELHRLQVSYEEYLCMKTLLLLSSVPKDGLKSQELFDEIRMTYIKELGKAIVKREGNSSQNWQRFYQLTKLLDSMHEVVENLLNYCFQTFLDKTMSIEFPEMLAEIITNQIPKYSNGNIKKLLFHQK
Chain of Hepatocyte nuclear factor 4-alpha (Homo sapiens) (P41235 whole entry, looked up, the tested form may be a part): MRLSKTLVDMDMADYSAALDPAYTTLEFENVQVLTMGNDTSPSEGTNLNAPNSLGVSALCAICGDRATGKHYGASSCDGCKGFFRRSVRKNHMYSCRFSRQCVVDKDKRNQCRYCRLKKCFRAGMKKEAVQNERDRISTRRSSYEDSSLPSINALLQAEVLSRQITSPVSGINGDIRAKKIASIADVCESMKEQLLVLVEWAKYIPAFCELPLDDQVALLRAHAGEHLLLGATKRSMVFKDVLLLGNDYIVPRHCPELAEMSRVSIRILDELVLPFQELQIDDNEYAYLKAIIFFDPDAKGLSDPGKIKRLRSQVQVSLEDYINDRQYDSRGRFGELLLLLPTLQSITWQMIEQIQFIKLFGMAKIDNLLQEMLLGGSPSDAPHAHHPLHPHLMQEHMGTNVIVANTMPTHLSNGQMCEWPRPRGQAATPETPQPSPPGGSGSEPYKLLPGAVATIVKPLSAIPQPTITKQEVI
Chain of Oxysterols receptor LXR-beta (Homo sapiens) (P55055 whole entry, looked up, the tested form may be a part): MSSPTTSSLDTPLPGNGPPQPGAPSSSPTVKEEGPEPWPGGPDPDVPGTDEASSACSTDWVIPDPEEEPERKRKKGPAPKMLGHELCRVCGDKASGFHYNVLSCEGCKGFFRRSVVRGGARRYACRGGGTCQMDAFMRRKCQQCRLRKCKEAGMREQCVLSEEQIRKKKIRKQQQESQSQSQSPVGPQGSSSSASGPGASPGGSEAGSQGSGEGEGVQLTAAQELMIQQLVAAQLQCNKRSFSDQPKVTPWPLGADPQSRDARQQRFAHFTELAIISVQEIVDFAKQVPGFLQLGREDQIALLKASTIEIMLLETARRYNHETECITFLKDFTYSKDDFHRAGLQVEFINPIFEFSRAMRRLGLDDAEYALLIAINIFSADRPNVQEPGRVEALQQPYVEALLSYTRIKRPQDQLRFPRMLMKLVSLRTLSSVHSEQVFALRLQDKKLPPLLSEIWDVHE
Chain of Bile acid receptor (Homo sapiens) (Q96RI1 whole entry, looked up, the tested form may be a part): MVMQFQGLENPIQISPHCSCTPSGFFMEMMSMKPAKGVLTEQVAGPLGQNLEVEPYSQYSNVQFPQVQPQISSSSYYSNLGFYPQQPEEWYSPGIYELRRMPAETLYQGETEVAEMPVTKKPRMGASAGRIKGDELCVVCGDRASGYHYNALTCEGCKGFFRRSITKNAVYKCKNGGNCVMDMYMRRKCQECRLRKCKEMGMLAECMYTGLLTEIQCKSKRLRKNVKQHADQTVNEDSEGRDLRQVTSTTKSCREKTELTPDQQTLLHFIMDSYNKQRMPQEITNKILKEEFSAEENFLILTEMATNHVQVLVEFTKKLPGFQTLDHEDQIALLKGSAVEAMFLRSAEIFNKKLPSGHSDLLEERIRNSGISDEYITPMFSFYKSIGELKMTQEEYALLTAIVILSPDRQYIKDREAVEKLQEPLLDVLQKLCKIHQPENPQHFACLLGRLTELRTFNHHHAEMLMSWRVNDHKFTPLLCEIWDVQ
Chain of Transcriptional activator Myb (Homo sapiens) (P10242 whole entry, looked up): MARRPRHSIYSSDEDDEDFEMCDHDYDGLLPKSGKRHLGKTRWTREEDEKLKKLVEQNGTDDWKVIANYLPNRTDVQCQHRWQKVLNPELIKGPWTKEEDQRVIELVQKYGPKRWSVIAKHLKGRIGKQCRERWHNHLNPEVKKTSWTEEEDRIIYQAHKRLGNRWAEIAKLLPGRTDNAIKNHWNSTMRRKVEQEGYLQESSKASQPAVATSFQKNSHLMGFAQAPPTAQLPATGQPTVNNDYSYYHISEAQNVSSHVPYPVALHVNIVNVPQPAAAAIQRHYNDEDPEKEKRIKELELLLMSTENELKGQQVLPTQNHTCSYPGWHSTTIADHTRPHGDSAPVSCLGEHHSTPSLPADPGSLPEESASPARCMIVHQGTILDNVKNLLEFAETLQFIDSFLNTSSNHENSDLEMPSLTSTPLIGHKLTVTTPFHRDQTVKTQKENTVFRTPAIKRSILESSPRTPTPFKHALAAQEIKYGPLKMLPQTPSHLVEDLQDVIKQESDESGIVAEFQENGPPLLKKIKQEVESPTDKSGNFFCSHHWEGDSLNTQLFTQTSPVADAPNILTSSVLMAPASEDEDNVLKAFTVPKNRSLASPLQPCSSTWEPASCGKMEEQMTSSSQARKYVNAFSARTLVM
Chain of Nuclear respiratory factor 1 (Homo sapiens) (Q16656 whole entry, looked up): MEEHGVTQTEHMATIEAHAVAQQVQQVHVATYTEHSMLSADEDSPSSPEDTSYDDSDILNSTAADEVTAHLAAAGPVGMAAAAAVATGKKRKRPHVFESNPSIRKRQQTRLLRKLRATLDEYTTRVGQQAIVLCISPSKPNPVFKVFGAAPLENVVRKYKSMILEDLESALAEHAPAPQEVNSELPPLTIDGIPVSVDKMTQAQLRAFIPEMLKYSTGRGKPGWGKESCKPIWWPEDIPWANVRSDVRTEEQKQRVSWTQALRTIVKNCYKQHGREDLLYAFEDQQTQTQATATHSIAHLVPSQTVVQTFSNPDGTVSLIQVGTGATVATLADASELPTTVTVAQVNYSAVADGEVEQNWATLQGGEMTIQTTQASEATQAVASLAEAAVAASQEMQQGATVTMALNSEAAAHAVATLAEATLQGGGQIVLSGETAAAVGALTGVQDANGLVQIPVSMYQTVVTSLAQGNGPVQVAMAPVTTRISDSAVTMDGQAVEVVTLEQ
Chain of Myc proto-oncogene protein (Homo sapiens) (P01106 whole entry, looked up): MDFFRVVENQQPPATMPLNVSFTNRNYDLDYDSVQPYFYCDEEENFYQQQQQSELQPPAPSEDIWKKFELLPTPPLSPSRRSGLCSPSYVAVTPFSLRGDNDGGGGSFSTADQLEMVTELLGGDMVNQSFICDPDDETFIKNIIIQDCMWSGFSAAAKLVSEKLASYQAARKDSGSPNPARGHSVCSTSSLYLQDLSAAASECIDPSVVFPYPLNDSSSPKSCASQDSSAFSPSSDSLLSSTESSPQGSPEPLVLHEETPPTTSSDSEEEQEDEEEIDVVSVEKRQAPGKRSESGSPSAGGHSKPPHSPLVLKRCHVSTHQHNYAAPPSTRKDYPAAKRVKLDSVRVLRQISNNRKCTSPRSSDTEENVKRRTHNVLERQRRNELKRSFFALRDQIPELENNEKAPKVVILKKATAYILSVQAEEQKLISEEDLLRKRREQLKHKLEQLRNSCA
Chain of Oxysterols receptor LXR-alpha (Homo sapiens) (Q13133 whole entry, looked up, the tested form may be a part): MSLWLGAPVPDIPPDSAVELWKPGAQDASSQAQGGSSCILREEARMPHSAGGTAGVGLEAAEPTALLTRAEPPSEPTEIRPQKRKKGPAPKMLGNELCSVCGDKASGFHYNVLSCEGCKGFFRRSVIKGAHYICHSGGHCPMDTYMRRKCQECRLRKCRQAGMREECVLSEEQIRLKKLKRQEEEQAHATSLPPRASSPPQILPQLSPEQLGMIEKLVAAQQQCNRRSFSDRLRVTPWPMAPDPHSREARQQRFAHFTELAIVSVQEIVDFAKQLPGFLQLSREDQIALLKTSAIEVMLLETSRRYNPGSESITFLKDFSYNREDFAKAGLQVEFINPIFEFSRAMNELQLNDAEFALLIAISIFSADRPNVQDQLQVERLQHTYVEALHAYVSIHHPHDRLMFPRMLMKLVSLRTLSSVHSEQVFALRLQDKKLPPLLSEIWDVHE

Cc1oc2c(NC(=O)c3c(Cl)cccc3Cl)cccc2c1C(C)(C)O
active: [12] 25.6 µM | [13] 25.7 µM | [15] 7.04 µM
not listed: [16] | [17] | [18] | [19] | [20]
inactive: all other assays above

C[C@]12CC[C@@H]3c4ccc(O)cc4CC[C@H]3[C@@H]1CC[C@H]2O
inactive: [1] | [3] | [16] | [17] | [18] | [4] | [6] | [7] | [8] | [9] | [10] | [11] | [12] | [14]
active: [11] 27.2 µM | [12] 27.7 µM and 10.4 µM and 9.47 µM | [19] 18.1 µM | [13] 16.7 µM | [15] 25 µM

CC(C)(C)c1csc(-c2cc3cc(OCc4ccccc4CC(=O)O)ccc3o2)n1
active: [10] 8.91 µM | [11] 33.4 µM | [19] 35.7 µM | [13] 20.5 µM | [14] 29.8 µM | [15] 22.4 µM
not listed: [3] | [5] | [16] | [17] | [20]
inactive: all other assays above

NC(=O)c1nc(-c2cccc(-c3cc(F)ccc3OCC(F)(F)C(F)(F)F)c2)n[nH]1
active: [10] 8.83 µM | [11] 27.4 µM | [13] 26.6 µM | [14] 35.7 µM | [15] 37 µM
not listed: [3] | [5] | [16] | [17] | [18] | [19]
inactive: all other assays above

Cc1occc1C(=O)Nc1ccc(C(=O)N2CCC(F)(F)/C(=C\C(=O)N3CCC(N4CCCCC4)CC3)c3ccccc32)cc1
active: [9] 58.3 µM | [20] 18.5 µM | [10] 22 µM | [11] 49.6 µM
not listed: [2] | [5] | [19]
inactive: all other assays above

O=C(OCCCCCCOC(=O)c1ccccc1)c1ccccc1
not listed: [4] | [5] | [16] | [19]
inactive: all other assays above

CCCCCCCCCCCC[N+](C)(C)C
inactive: [1] | [2] | [3] | [16] | [17] | [18] | [4] | [6] | [7] | [8] | [9] | [20] | [11] | [12]
active: [10] 25.3 µM and 18.9 µM | [11] 20 µM | [13] 20 µM | [14] 25.8 µM | [15] 29.9 µM
